Test results from the supplement of paper PMC10849652.
The full data set covers some 7,900 targets. This sample favours those with a hit. About 0.6% of all pairs of compound and target were hits. Values without a mark were called inactive.

Compound: CC(C)(C)Cn1c(N)nc2ccc(-c3[nH]c(C(C)(C)C)nc3-c3ccc(F)cc3)nc21 [ralimetinib]
Test: log2 fold change, soluble protein after heating vs DMSO (PISA); higher = thermal stabilisation; K562 cells, 10 uM, 30 min; active = over 0.2 and 3.5 SD of the protein, either way, in both replicates (recomputed)
Summary of the method: (§1)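 For each measurement, 10 μM compound was applied for 30 min to K562 cells at 2×10^6 cells/mL. Aliquots were heated for 3 min across 48°C-58°C, pooled, and extracted in PBS with 0.5% NP-40 at 4°C; the supernatant after 21,000xg for 90 min was soluble protein. This was quantified by TMTpro 16plex LC-MS/MS with channel sums equalised, and thermal stability was reported relative to control samples from duplicates, on a log2 fold-change scale.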

Sequence of UniProt Q15759 (Q15759 whole entry, looked up): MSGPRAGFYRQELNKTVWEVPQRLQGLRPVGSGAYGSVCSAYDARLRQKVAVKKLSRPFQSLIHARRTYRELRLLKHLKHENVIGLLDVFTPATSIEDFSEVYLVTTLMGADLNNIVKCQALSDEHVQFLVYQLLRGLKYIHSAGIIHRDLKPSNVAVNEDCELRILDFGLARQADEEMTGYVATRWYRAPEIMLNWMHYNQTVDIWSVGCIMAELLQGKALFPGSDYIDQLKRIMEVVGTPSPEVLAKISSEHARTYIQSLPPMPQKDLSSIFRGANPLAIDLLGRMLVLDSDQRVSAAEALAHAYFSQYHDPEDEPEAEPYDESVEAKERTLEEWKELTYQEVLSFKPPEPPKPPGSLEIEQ
Sequence of UniProt P27816 (P27816 whole entry, looked up): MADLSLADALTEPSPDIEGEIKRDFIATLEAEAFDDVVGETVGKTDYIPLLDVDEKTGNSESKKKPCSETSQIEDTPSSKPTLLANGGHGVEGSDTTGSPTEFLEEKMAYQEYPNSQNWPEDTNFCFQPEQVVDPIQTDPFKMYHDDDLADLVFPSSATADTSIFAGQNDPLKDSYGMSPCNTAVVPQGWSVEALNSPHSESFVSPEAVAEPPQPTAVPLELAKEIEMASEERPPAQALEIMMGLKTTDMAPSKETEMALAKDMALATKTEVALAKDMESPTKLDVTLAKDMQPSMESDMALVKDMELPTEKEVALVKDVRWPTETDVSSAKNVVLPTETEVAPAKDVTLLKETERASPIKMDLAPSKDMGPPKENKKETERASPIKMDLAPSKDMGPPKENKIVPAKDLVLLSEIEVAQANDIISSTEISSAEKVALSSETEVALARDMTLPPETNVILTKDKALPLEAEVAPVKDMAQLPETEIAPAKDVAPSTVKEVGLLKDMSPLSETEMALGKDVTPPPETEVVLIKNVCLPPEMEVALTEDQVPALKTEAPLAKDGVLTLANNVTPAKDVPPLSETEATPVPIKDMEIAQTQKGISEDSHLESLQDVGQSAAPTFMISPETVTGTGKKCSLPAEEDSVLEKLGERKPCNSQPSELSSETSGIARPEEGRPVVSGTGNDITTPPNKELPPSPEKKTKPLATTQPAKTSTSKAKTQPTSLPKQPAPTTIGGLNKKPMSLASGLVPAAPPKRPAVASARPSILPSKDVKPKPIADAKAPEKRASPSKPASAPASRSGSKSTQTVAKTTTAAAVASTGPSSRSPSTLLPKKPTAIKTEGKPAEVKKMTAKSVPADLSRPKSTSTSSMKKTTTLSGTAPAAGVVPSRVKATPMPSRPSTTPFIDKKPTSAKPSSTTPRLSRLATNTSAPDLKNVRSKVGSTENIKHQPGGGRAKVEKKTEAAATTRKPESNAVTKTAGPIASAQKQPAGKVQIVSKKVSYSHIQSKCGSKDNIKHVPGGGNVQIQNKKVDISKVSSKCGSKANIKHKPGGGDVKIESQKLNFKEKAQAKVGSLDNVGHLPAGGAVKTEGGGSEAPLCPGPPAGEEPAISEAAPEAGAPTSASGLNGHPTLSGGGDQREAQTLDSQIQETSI
Sequence of UniProt Q92551 (Q92551 whole entry, looked up): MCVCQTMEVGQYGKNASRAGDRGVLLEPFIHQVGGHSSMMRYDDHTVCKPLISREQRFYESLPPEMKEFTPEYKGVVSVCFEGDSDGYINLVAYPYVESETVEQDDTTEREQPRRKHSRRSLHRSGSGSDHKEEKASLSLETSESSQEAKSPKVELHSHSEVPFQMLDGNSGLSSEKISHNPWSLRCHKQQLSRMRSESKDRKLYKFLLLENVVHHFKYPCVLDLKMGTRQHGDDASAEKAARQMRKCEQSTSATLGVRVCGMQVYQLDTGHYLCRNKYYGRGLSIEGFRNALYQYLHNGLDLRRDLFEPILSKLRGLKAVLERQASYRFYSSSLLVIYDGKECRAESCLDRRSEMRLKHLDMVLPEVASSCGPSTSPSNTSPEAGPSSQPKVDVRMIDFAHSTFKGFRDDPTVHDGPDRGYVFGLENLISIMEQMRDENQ
Sequence of UniProt Q9H3U5 (Q9H3U5 whole entry, looked up): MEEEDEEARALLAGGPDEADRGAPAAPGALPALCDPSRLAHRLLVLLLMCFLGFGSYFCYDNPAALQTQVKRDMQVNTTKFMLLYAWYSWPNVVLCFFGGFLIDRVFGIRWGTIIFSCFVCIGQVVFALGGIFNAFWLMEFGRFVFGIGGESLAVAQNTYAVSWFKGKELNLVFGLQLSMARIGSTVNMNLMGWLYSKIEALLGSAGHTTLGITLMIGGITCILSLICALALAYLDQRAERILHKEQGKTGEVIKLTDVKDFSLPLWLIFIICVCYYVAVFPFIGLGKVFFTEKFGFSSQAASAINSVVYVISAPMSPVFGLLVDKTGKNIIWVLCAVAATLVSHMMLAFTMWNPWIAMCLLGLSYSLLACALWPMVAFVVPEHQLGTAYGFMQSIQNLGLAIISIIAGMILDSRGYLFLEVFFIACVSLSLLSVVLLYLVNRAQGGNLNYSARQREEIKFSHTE
Sequence of UniProt Q9NUN5 (Q9NUN5 whole entry, looked up): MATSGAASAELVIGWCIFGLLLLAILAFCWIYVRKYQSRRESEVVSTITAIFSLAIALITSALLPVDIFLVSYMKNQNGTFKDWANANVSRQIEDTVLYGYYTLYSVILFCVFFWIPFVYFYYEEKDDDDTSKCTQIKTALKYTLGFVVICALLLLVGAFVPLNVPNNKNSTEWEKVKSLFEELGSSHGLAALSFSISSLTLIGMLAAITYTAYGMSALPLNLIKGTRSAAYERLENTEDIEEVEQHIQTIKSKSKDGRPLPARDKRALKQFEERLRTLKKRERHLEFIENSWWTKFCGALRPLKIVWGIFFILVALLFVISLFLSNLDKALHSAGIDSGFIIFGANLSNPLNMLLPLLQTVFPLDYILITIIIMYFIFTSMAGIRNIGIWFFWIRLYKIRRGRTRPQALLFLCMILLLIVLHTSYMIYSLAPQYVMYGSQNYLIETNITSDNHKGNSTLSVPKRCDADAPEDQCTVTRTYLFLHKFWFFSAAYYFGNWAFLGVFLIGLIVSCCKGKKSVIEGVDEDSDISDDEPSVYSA
Sequence of UniProt Q13422 (Q13422 whole entry, looked up): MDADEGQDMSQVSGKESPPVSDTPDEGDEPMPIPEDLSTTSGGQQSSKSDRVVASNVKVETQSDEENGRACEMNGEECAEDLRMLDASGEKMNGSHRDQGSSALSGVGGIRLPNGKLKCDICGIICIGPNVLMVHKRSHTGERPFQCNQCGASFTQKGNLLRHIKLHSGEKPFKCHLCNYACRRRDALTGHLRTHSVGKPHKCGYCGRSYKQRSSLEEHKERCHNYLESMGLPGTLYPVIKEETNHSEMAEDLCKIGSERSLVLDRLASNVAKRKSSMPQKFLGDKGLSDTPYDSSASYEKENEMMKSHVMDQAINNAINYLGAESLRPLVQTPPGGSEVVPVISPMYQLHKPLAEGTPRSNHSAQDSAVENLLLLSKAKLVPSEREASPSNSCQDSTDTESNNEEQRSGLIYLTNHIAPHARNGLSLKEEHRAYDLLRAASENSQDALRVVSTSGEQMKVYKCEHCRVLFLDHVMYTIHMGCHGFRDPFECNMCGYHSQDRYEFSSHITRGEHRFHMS
Sequence of UniProt O94889 (O94889 whole entry, looked up): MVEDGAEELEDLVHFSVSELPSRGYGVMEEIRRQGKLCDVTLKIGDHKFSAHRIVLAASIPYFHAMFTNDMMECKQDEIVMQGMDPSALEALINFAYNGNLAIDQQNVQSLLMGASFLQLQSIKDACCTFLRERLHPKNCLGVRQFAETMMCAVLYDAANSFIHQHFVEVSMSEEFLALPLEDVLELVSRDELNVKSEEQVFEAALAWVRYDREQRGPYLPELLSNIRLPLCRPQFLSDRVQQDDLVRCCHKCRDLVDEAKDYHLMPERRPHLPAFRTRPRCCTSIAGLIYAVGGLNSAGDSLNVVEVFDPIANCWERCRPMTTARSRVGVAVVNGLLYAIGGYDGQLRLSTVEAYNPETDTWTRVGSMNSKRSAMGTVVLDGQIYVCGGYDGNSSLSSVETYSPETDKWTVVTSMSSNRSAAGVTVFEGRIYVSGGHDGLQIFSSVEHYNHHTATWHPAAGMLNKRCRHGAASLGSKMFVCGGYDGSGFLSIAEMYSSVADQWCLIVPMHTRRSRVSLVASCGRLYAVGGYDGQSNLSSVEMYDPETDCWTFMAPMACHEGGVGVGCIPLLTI
Sequence of UniProt Q8TDD5 (Q8TDD5 whole entry, looked up): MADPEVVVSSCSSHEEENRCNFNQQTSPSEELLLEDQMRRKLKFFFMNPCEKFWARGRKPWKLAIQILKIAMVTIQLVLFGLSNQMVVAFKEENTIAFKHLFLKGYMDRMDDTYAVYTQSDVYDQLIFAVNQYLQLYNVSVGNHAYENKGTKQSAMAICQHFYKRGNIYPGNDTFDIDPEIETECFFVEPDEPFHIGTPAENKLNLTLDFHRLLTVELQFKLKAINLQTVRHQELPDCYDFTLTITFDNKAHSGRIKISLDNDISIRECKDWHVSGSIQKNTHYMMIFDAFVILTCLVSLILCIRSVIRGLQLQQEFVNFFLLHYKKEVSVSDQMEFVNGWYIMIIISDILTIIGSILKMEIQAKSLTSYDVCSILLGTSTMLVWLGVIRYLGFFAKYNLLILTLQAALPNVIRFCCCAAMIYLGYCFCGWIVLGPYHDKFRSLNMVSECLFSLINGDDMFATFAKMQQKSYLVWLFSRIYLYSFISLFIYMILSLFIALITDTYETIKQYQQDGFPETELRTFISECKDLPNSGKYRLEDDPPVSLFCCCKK
Sequence of UniProt Q9BQD3 (Q9BQD3 whole entry, looked up): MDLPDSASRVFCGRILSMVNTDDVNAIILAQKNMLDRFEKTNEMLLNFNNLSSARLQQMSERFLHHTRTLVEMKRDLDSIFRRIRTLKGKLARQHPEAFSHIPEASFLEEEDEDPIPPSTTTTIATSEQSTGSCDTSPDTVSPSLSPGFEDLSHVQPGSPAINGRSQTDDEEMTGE
Sequence of UniProt O15243 (O15243 whole entry, looked up): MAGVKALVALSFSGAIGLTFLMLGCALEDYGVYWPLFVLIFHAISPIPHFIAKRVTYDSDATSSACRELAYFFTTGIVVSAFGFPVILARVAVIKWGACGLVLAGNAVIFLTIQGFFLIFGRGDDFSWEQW

Target	log2 fold change
IGFBP6 (UniProt P24592)	-0.049
LMBRD1 (UniProt Q9NUN5)	0.088
MCOLN3 (UniProt Q8TDD5)	-0.057
ITM2C (UniProt Q9NQX7)	-0.063
MAML1 (UniProt Q92585)	0.013
ITPRID2 (UniProt P28290)	-0.025
MAP4 isoform 5 (UniProt P27816)	-0.019
LPIN3 isoform 2 (UniProt Q9BQK8)	-0.024
MAPK11 (UniProt Q15759)	1.47 (active)
IKZF1 isoform 2 (UniProt Q13422)	0.152
KIF21A (UniProt H0YI78)	0.366
IP6K1 (UniProt Q92551)	-0.159
KMT2C isoform 3 (UniProt Q8NEZ4)	0.074
MFSD1 isoform 6 (UniProt Q9H3U5)	-0.172
LRRCC1 (UniProt Q9C099)	0.043
KXD1 (UniProt Q9BQD3)	-0.053
KLHL18 (UniProt O94889)	0.055

Compound: CC(C)(O)CC(=O)NCCn1ccc2ncnc(Nc3ccc(Oc4cccc(C(F)(F)F)c4)c(Cl)c3)c21
Test: as above
Summary of the method: as §1

Target	log2 fold change
LMBRD1 (UniProt Q9NUN5)	-0.059
MARCHF3 (UniProt Q86UD3)	-0.133
ITM2C (UniProt Q9NQX7)	-0.186
MAML1 (UniProt Q92585)	0.02
IGFBP3 isoform 2 (UniProt P17936)	0.196
ITPRID2 (UniProt P28290)	0.238
MAP4 isoform 5 (UniProt P27816)	0.052
LRRFIP1 isoform 4 (UniProt Q32MZ4)	-0.019
LPIN3 isoform 2 (UniProt Q9BQK8)	-0.14
MFAP3 (UniProt P55082)	-0.165
LEPROT (UniProt O15243)	0.142
IP6K1 (UniProt Q92551)	-0.295
MAGED1 isoform 2 (UniProt Q9Y5V3)	-0.136
LYN isoform 2 (UniProt P07948)	0.002
KMT2C isoform 3 (UniProt Q8NEZ4)	-0.044
MFSD1 isoform 6 (UniProt Q9H3U5)	0.055
MAP3K20 isoform 2 (UniProt Q9NYL2)	0.078
LSR (UniProt M0QZL9)	0.057
KXD1 (UniProt Q9BQD3)	0.034
MAPK7 (UniProt Q13164)	0.008
KLHL18 (UniProt O94889)	0.006

Compound: CC(C)C1=C2N=C(C=C(N2N=C1)NCC3=CC=CC=C3)NCCCCCCN
Test: as above
Summary of the method: as §1

Target	log2 fold change
LMBRD1 (UniProt Q9NUN5)	-0.708 (active)
MCOLN3 (UniProt Q8TDD5)	0.019
ITM2C (UniProt Q9NQX7)	-0.445 (active)
MAML1 (UniProt Q92585)	0.016
ITPRID2 (UniProt P28290)	-0.686 (active)
MAP4 isoform 5 (UniProt P27816)	0.083
LRRFIP1 isoform 4 (UniProt Q32MZ4)	0.031
LPIN3 isoform 2 (UniProt Q9BQK8)	0.027
LOX (UniProt P28300)	-0.218
ING5 (UniProt Q8WYH8)	-0.395
MAPK11 (UniProt Q15759)	-0.853
IKZF1 isoform 2 (UniProt Q13422)	0.031
MED29 (UniProt Q9NX70)	-0.038
MFSD12 isoform 3 (UniProt Q6NUT3)	-0.474 (active)
LEPROT (UniProt O15243)	-0.777 (active)
KIF21A (UniProt H0YI78)	-0.158
IP6K1 (UniProt Q92551)	-0.667 (active)
LAPTM4B (UniProt Q86VI4)	0.141
MAGED1 isoform 2 (UniProt Q9Y5V3)	0
LYN isoform 2 (UniProt P07948)	-0.078
KMT2C isoform 3 (UniProt Q8NEZ4)	-0.06
MFSD1 isoform 6 (UniProt Q9H3U5)	-0.427 (active)
MAP3K20 isoform 2 (UniProt Q9NYL2)	0.089
KXD1 (UniProt Q9BQD3)	-0.181
KLHL18 (UniProt O94889)	-0.117

Compound: CC(C)C[C@@H](C=O)NC(=O)[C@H](CC(C)C)NC(=O)[C@H](CC(C)C)NC(=O)OCc1ccccc1
Test: as above
Summary of the method: as §1

Target	log2 fold change
IGFBP6 (UniProt P24592)	0.097
LMBRD1 (UniProt Q9NUN5)	-0.022
MCOLN3 (UniProt Q8TDD5)	0.029
ITM2C (UniProt Q9NQX7)	0.036
MAML1 (UniProt Q92585)	-0.043
ITPRID2 (UniProt P28290)	0.063
MAP4 isoform 5 (UniProt P27816)	0.014
LPIN3 isoform 2 (UniProt Q9BQK8)	0.073
MAPK11 (UniProt Q15759)	-0.091
IKZF1 isoform 2 (UniProt Q13422)	0.159
KIF21A (UniProt H0YI78)	0.012
IP6K1 (UniProt Q92551)	0.069
KMT2C isoform 3 (UniProt Q8NEZ4)	0.191
MFSD1 isoform 6 (UniProt Q9H3U5)	0.043
LRRCC1 (UniProt Q9C099)	0.237
KXD1 (UniProt Q9BQD3)	0.041
KLHL18 (UniProt O94889)	-0.111
